Measurements: PubChem BioAssay AID633 (Emory University Molecular Libraries Screening Center, 2007)
Out of some 86,000 compounds screened, about 1,100 (1.3%) were called active. This is one part of a sample in which actives are shown more often than they occur.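 Rule for the calls: active = compounds whose percent inhibition of the receptor-coactivator binding signal exceeds about 50% in the single-dose screen (limit read from the data); inactive = the rest.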

Target: Estrogen receptor beta (Homo sapiens) (UniProt Q92731)
Experiment: inhibitors of ERβ-SRC1 coactivator interaction, primary screen, biochemical, TR-FRET, ERβ LBD, SRC-1 peptide (AID 633);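 note: 0% = receptor plus peptide wells without compound and 100% = peptide-only wells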
Details: TR-FRET ER-beta LBD / SRC1-Cy5 peptide binding; at 25.6 µM; stronger effect = higher value; receptor agonist-loaded with 1 µM estradiol

Sequence of Estrogen receptor beta (Homo sapiens) (Q92731 whole entry, looked up, the tested form may be a part): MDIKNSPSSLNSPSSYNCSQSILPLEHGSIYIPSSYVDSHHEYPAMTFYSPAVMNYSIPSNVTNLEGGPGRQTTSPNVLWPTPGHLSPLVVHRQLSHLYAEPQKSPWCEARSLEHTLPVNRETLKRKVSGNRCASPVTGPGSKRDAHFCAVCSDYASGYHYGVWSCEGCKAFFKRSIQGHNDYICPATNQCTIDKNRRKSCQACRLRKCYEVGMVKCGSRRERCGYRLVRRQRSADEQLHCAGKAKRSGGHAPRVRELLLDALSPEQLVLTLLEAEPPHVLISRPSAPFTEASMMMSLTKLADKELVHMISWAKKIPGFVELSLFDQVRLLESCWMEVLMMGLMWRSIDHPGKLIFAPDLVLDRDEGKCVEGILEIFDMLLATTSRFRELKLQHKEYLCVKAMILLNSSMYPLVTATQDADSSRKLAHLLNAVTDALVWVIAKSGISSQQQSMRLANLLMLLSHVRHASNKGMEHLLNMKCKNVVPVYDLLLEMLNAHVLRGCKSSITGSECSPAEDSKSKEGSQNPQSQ

inhibition, active:
CCOC(=O)N1CCN(C(c2cccnc2)c2ccc3cccnc3c2O)CC1 (stereo not drawn) 58% [fluorescence artefact?]
Cc1coc2c(O)cc3c(c12)OC1(N2CCCCC2)C(=O)NCCCC31 (stereo not drawn) 60.9% [fluorescence artefact?]
Cc1ccc(CNC(=O)CN2CCN(Cc3ccc(Cl)cc3)C2=O)cc1 52.1% [fluorescence artefact?]
O=c1c2ccccc2nc(CSc2nnnn2-c2ccccc2)n1-c1ccccc1 61.2% [fluorescence artefact?]

inhibition, inactive:
CCOc1cc(N2CCOCC2)c(OCC)cc1NC(=O)COC(=O)[C@H](Cc1c[nH]c2ccccc12)NC(C)=O -5.51%
CCOC(=O)c1sc(NC(=O)c2ccncc2)nc1C -4.81%
COc1ccc(CCNS(=O)(=O)c2ccc(Cl)s2)cc1OC -8.93%
COc1ccc(Cl)cc1C(=O)Nc1ccc(N(C)C(C)=O)cc1 3.01%
Cc1cc(N2CCN(S(=O)(=O)c3ccc(C)c(C)c3)CC2)c2ccccc2n1 3.59%
Cc1ccc(Cn2c(C)nc3c(c2=O)c2nc4ccccc4nc2n3Cc2ccco2)cc1 36%
Cc1cc(C)cc(N(CC(=O)N2CC=C(c3ccccc3)CC2)S(=O)(=O)c2c(C)noc2C)c1 -1.97%
O=C(CSc1nnnn1-c1ccccc1)NCc1ccco1 17.8%
Cc1[nH]n(-c2cccc(Cl)c2)c(=O)c1/C=N/n1c(C)nc2ccccc2c1=O -3.58%
Cc1cc(=O)oc2cc(OCC3CC(c4ccccc4Cl)=NO3)ccc12 (stereo not drawn) -1.82%
Cc1cccc(-c2noc(-c3ccc(F)cc3)n2)c1 -10.2%
O=c1c2ccccc2nnn1CSc1nnnn1-c1ccccc1 -2.64%
Cc1ccc(NC(=S)NC(NC(=O)Cc2cccc3ccccc23)C(Cl)(Cl)Cl)cc1 (stereo not drawn) 40.2%
CCOC(=O)N1CCN(C(=O)CSc2ccc(Cl)cc2)CC1 -0.13%
Cc1cc(S(=O)(=O)NC2CCCCC2)ccc1OCC(=O)NCc1cccnc1 -4.71%
C=CCn1c(SCc2c(C(=O)OC)sc(N)c2C(=O)OC)nnc1-c1ccc(Cl)cc1 -3.96%
CC(c1ccco1)N(C(=O)Nc1ccccc1)C1CCCCC1 (stereo not drawn) 0.39%
CCN(CC)CC(=O)c1c[nH]c2ccc(OC)cc12 -8.33%
O=C(c1cccnc1NCc1ccccc1)N1CCOCC1 2.12%
